Screening data (PubChem)
Sampled rows, rich in hits. Any-hit rate of the full collection: about 4.7%.
TRHR enhancer-1 = allosteric enhancers of human TRH receptor; P34981; TRHR cells, fluo-8 calcium fluorescence, EC20 TRH enhancement; enhancement, % at 2 µM; hit rate 0.66% among 360,000; in the data active means enhancement above about 30%; further: 0% is about no effect
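TRHR-expressing cells loaded with fluo-8 calcium dye were read kinetically (ex 480/em 530) during compound addition, then stimulated with an EC20 of TRH (10 nM final). Enhancement of the Gq-mediated intracellular calcium response was scored.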
TRHR agonist-1 = agonists of human TRH receptor. P34981. TRHR cells, calcium flux fluo-8, FDSS agonist mode. activation, % at 2 µM. hit rate 0.18% among 360,000. AID 493084; in the data active means activation above about 30%; further: 0% is about no effect
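Fluo-8-loaded TRHR cells; 10 s baseline, compound added, kinetic Ca2+ fluorescence read 1/s, agonist mode.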
D1 ag = activates the human D1 dopamine receptor. HEK293 T-REx D1 cells, calcium flux, agonist mode. activation, % at 2 µM. hit rate 1% among 360,000. AID 504660; in the data active means activation above about 30%; further: 0% is about no effect
Target sequence (P21728 whole entry, looked up): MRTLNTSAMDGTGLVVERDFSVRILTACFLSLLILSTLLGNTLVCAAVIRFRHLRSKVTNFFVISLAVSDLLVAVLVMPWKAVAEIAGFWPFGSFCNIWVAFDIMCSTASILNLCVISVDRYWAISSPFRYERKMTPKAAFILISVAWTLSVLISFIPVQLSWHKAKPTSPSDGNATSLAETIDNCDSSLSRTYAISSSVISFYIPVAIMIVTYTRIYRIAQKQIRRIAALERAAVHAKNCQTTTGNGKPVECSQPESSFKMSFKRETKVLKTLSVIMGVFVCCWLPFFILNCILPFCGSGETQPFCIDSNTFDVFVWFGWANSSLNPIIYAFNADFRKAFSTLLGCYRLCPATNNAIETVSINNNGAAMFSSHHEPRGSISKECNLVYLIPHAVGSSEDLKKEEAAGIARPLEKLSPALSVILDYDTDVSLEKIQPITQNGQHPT
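Inducible HEK293 T-REx D1 cells, force-coupled to calcium signalling, were plated at 4000 cells/well with tetracycline and held overnight at 30 C. After no-wash calcium dye loading, compound-evoked calcium rise over 180 s flagged agonists.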
D1 antag = antagonists of human D1 dopamine receptor | P21728 | HEK293 TREx D1 cells, calcium flux, dopamine EC80; hits give low values | activity change, negative = inhibition, % at 10 µM | hit rate 3.2% among 360,000; in the data active means activity change below about -30%; further: on the % scale 0 is the no-effect control and ±100 the full control effect
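Tetracycline-induced HEK293 T-REx cells with force-coupled D1 receptor were loaded with a no-wash calcium dye. Compound was added after a 10 s baseline and read kinetically for 180 s; EC80 dopamine was then added and calcium flux followed another 180 s.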
D1 PAM = potentiators of human D1 dopamine receptor; P21728; HEK293 TREx D1 cells, calcium flux, dopamine EC20 potentiation; potentiation, % at 10 µM; hit rate 0.036% among 360,000; AID 504651; in the data active means potentiation above about 30%; further: 0% is about no effect
TRHR enhancer-2 = human TRH receptor allosteric enhancement confirmation. shares compounds with TRHR enhancer-1. TRH receptor cell assay, enhancer confirmation qHTS. activity change, negative = inhibition, % at 46.1 µM. 970 tested, under 10 active. AID 493076;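 further: compound effect scored on response to added TRH at EC20 of 10 nM; 0% is about no effect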
TRHR agonist-2 = confirmation of human TRH receptor agonists | TRHR-expressing cells, agonist activation read-out | Potency, µM (top dose mostly 46.1 µM), without a hit: top-dose activation, hits mostly activators | shares compounds with TRHR enhancer-1 | hit rate 8% among 970; further: potency means the concentration at half of the fitted maximal effect; 0% is about no effect; nearly all actives have a fitted effect of over 75% in size
The depositor's hits bear a star; ? = inconclusive; / = no result shown. Unless noted, the call rests on the fitted dose curve; in most records, active means well fitted curve in the direction sought with a large enough effect; inconclusive means small, poorly fitted or top-dose-only effect, or another doubt; inactive means no such curve, though single readings can be large; an effect the other way counts as inactive or inconclusive.

SMILES	TRHR enhancer-1	TRHR agonist-1	D1 ag	D1 antag	D1 PAM	TRHR enhancer-2	TRHR agonist-2
O=C(CCn1c(=O)sc2ccccc21)Nc1ccon1	43*	0	-2	23	-5	-2	1%
Cc1cccc(NC(=O)CSc2cccc3cccnc23)c1	-3	27	4	-11	-1	-13	1%
COc1ccccc1CNC(=O)N1CCN(S(=O)(=O)c2ccc(C)cc2)CC1	42*	-1	5	-9	7	-9	-1%
COc1ccc(N(CC(=O)NN=C2CCN(C)CC2)S(=O)(=O)c2ccccc2)c(OC)c1	41*	0	-4	-7	2	1	0%
Cc1ccsc1/C=N/NC(=O)CO	2	0	4	7	5	/	/
COc1ccccc1NC(=O)Cn1c(=O)n(Cc2cccs2)c(=O)c2cccnc21	-1	0	2	-2	-4	/	/
COc1cc(-c2nnc(SCC(=O)N3CCCc4ccccc43)o2)cc(OC)c1OC	8	0	1	-8	4	/	/
Cc1ccc(-c2c3c(=O)n(C)c(=O)n(C)c3c3cnc4ccccc4n23)cc1	59*	0	1	4	7	-1	2%
CCC(=O)N1CCc2cc(S(=O)(=O)NCCC(=O)NCc3ccc(C)cc3)ccc21	5	-1	0	-18	-1	/	/
O=S(=O)(NCC1(N2CCOCC2)CCCCC1)c1ccc(Cl)cc1C(F)(F)F	7	46*	2	1	-4	4	?
CCOc1ccc(CCNC(=O)Cn2ncn3c(cc4sc(C)cc43)c2=O)cc1OCC	4	0	0	11	2	/	/
CCNC(=O)c1ccc(C)c(-n2c(C)nc3cccnc32)c1	6	0	-1	-6	-1	/	/
COC(=O)c1cc(S(=O)(=O)N2CCN(c3ccc(OC)cc3)CC2)c[nH]1	0	0	7	1	-3	/	/
Cc1cc(=O)n(C)c2ccc(S(=O)(=O)N3CCOCC3)cc12	3	0	-2	10	-2	/	/
CCN1CCCC(NC(=O)c2cc([N+](=O)[O-])ccc2OC)C1 (centres undefined)	42*	1	5	3	6	-3	-1%
O=C(Nc1ncccc1O)c1c(O)c2ccccc2[nH]c1=O	-6	27	0	15	-3	5	-1%
C/C(=N/Nc1ccc([N+](=O)[O-])cc1)c1c[nH]c2ccccc12	0	35*	83*	-33*	-8	-4	?
CCOC(=O)Cn1c(=O)n(CC2CCCO2)c2nc(-c3ccc(C(C)C)cc3)nc(C(N)=O)c21 (centres undefined)	9	0	2	7	-1	/	/
COc1ccccc1NC(=O)Cn1c(=O)n(Cc2ccc3c(c2)OCO3)c(=O)c2oc3ccccc3c21	2	0	1	-8	0	/	/
Cc1nnc(NC(=O)c2sc3nc(-c4cccs4)cc(C(F)(F)F)c3c2N)s1	2	52*	361*	-30*	-2	5	?
CCOC(=O)c1[nH]c2c(c1Cc1ccccc1)C(=O)CC(c1ccc(C(C)(C)C)cc1)C2 (centres undefined)	16	2	4	2	-1	/	/
O=C(COC(=O)Cc1ccc(S(=O)(=O)N2CCOCC2)s1)NCCc1ccccc1	-6	0	2	3	0	/	/
COc1cccc(C(=O)Nc2ccc(C(=O)O)cc2)c1	5	0	4	3	3	/	/
Nc1cc(S(=O)(=O)N2CCCCC2)ccc1N1CCCCC1	0	0	8	-21	-6	/	/
O=C(Cc1ccccc1)NC1CCN(Cc2ccccc2)CC1	61*	0	6	-4	4	1	-1%
SMILES	TRHR enhancer-1	TRHR agonist-1	D1 ag	D1 antag	D1 PAM	TRHR enhancer-2	TRHR agonist-2
CC(=O)N1c2ccc(S(=O)(=O)N3CCC(C(=O)N4CC(C)CC(C)C4)CC3)cc2CC1C (centres undefined)	1	-2	0	5	-2	/	/
O=C(O)c1ccc2c(c1)C(=O)N([C@H](Cc1ccc3ccccc3c1)C(=O)O)C2=O	15	-1	2	-7	4	/	/
N#Cc1nc(COc2ccccc2)oc1NCCCn1ccnc1	57*	0	2	-33*	-1	-5	1%
Cc1ccc(C)c(NC(=O)C2CCCN(S(=O)(=O)c3c(C)nn(C)c3C)C2)c1 (centres undefined)	0	30*	2	0	0	-7	4%
CCCOc1ccc(Oc2nc(NC)nc(N3CCOCC3)n2)nn1	0	1	2	-5	0	/	/
O=C(CSc1nc(-c2ccccc2)[nH]c1-c1ccc(F)cc1)NC1CCCC1	-3	7	3	0	-2	/	/
CC(C)[C@H](NC(=O)c1c(F)cccc1F)C(=O)OCC(=O)NC(=O)NC1CCCC1	55*	-1	3	3	0	-3	0%
CN1CCN(c2ccc(S(=O)(=O)N3CCCCC3)cc2N)CC1	60*	2	4	5	3	1	-1%
O=C(CN1CCN(c2ccccc2F)CC1)c1ccc(O)cc1O	94*	0	3	-8	-6	-7	-1%
O=S(=O)(c1ccc2c(c1)OCCO2)N1CCN(S(=O)(=O)c2ccccc2OC(F)(F)F)CC1	1	1	7	-25	-3	/	/
C=CCn1c(=O)c2ccccc2n2c(SC(C)C(N)=O)nnc12 (centres undefined)	45*	-1	2	-6	-6	-1	-1%
O=C(CSc1nnc(-c2ccc(Cl)cc2)n1-c1ccc(Cl)cc1)N/N=C/c1ccco1	48*	-1	1	-2	-4	13	0%
O=C(CCc1ccc(S(=O)(=O)NCc2ccccc2)cc1)N1CCN(Cc2ccc3c(c2)OCO3)CC1	0	0	13	-27	-6	/	/
N=c1sccn1CC(=O)Nc1ccc(S(N)(=O)=O)cc1	54*	1	2	4	-3	-1	0%
COc1cc(OC)c(C2Nc3ccccc3-c3nnc(SCc4ccccc4)nc3O2)cc1OC (centres undefined)	-1	-1	8	9	-1	/	/
Cc1cccc(OCCNS(=O)(=O)c2ccc(Cl)cc2)c1	51*	1	4	-8	7	4	1%
O=[N+]([O-])c1ccc(N2N=C(c3ccco3)CC2c2ccccc2)cc1 (centres undefined)	-9	28	50*	1	-5	6	?
CC(C)(C)C(=O)CN1C(=O)NC(c2ccccc2)(c2ccccc2)C1=O	42*	3	1	2	8	-1	0%
CCC(=O)NNc1nc2c(F)cccc2s1	19	0	0	-6	1	/	/
O=C1/C(=C\c2ccc(O)cc2)SC(=S)N1c1cccnc1	-2	36*	66*	-2	-6	-6	?
CCOc1ccc(CNC(=O)CCn2nc(C)c3c(C)n(-c4ccccc4)nc3c2=O)cc1	14	0	-2	3	-2	/	/
